Only some compounds are listed: those with a hit (about 0.33% of all), similar ones and a draw of the others.
FXIIa inh – inhibitors of human coagulation factor XIIa | P00748 | purified human FXIIa, AMC substrate fluorescence, 2 h | inhibition, % at 10 µM | 33,000 compounds, 0.2% hits; in the data active = inhibition above about 30%;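 note: 0% = enzyme with vehicle only and 100% = no enzyme blank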
FXIa single inh – blocks human coagulation factor XIa activity; purified human FXIa, fluorogenic AMC substrate cleavage; inhibition, % at 10 µM; 33,000 compounds, 0.3% hits;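 active = inhibition above 40% in the primary screen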;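 note: 0% = enzyme without compound and 100% = blank wells lacking enzyme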
Active calls of the source: *.

SMILES	FXIIa inh	FXIa single inh
CC(Cc1cccs1)NC(=O)Nc1ccc(Cl)c(Cl)c1 (stereo unspecified)	0	-8
CC(C)NC(=O)CSCc1c(F)cccc1Cl	9	1
CC1CCc2c(C(=O)Oc3cccc(-n4cnnn4)c3)csc2C1 (stereo unspecified)	9	0
CC1(C)c2ssc(=S)c2-c2ccccc2N1C(=O)c1ccco1	34*	4
CCN(CC)C(=O)Oc1ccc2c(=O)c(-c3ccccc3)coc2c1	4	2
CC(c1ccccc1)n1cc(C(=O)NCc2ccccn2)nn1 (stereo unspecified)	8	4
COc1cc(/C=c2\sc3n(c2=O)CCCN=3)ccc1O	7	43*
Cc1onc(-c2c(Cl)cccc2Cl)c1C(=O)n1nnc2ccccc21	7	7
O=C(Oc1ccc2c3c(c(=O)oc2c1)CCC3)c1ccco1	54*	14
COc1ccc(CCNC(=O)COC(=O)c2cnc(C)cn2)cc1	5	-1
Cc1ccc(N(C(=O)c2ccccn2)C2(C(=O)NC3CCCC3)CCCCC2)cc1	6	42*
O=C(Oc1ccc2c(=O)c(Cl)coc2c1)c1cccnc1	29	59*
COC(=O)/C(=C(/F)SCC(C)=O)C(F)(F)F	0	-6
O=C(C1CC(c2ccccc2O)=NO1)N1CCCCC1 (stereo unspecified)	10	0
COc1cc(/C=c2\sc3n(c2=O)C(c2ccccc2)C(c2ccccc2)=NN=3)ccc1O (stereo unspecified)	5	-5
CCCCN(CCCC)S(=O)(=O)c1ccc(NC(=O)Cc2cccs2)cc1	13	-9
CCn1nc(C)c(NS(=O)(=O)c2ccccc2)c1C	-15	15
COCCNC(=O)COC(=O)c1[nH]c(C)c(C(C)=O)c1C	14	0
COc1ccc(-n2cnnc2SCC(=O)Nc2nc(C)c(Cl)cc2Cl)cc1	5	3
O=C(c1cccc2ccccc12)n1nnc2ccccc21	27	48*
Cc1cnc(C(=O)OCC(=O)NCc2ccccc2)cn1	3	41*

Screens deposited in PubChem BioAssay by PCMD.
